Results filed as inconclusive are left out. Where a call stands in place of a potency, no number is given. Activity calls are given as the source filed them. Unless noted, calls come from the whole dose curve; as a rule, active = well fitted curve in the direction sought with a large enough effect; inconclusive = small, poorly fitted or top-dose-only effect, or another doubt; inactive = no such curve, though single readings can be large; an effect the other way counts as inactive or inconclusive.
Legend:
[1] = qHTS for Inhibitors of Plasmodium falciparum (CP250) proliferation (AID 504320)
In short: (§1)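 Parasite growth measured as SYBR Green DNA fluorescence (ex 485, em 535 nm) after overnight lysis following 72 h culture at 37 °C, 0.3% parasitemia, 2.5% hematocrit. Values normalized against DMSO and 0.29 uM artemisinin controls, with plate-stack correction.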

[2] = target: Atrial natriuretic peptide receptor 1 (Homo sapiens) (UniProt P16066); experiment: Natriuretic polypeptide receptor (hNpr1) antagonism - Pilot CMLD screen (AID 1347052; calls by dose curve;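 note: HEK293 cells with hNpr1 stimulated by hNppA peptide at 0.1 nM; cGMP level read as GloSensor luciferase luminescence after agonist stimulation; series mostly up to about 9.2 µM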)
[3] = qHTS for Inhibitors of Plasmodium falciparum (HB3) proliferation (AID 504318); note: nearly all actives have a fitted effect of over 60% in size; note: potency is the fitted concentration of half-maximal effect
In short: as §1

Chain of Atrial natriuretic peptide receptor 1 (Homo sapiens) (P16066 whole entry, looked up): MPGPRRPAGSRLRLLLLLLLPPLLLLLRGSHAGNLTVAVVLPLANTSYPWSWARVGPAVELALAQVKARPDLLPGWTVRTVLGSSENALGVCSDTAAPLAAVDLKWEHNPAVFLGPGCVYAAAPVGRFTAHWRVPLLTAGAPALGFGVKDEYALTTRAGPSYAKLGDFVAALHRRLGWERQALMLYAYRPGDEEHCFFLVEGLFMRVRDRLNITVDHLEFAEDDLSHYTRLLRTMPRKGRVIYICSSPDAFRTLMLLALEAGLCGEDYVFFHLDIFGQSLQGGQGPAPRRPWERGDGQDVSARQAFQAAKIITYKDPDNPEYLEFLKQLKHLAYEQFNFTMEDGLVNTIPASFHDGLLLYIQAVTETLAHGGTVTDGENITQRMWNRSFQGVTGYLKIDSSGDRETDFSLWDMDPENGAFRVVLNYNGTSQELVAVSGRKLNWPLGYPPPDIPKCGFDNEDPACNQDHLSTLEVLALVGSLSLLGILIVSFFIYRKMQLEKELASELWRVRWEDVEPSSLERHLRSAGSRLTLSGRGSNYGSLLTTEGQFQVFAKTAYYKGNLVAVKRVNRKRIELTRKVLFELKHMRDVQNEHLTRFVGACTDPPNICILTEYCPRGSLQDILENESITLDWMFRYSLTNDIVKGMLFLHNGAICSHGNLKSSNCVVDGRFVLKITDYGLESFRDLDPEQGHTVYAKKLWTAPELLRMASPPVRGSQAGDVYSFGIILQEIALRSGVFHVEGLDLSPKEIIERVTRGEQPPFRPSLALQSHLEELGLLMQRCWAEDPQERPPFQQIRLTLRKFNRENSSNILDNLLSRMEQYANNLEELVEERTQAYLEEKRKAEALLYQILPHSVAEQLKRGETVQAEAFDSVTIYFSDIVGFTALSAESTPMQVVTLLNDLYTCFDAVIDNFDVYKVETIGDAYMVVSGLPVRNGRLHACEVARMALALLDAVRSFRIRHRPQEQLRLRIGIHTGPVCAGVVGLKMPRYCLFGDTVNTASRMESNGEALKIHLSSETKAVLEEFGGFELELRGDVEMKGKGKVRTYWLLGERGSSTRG

For CCC=CC[C@@]1(C(=O)OC)C=C[C@@H](C)[C@H](c2ccccc2Br)N1C(=O)C(F)(F)F, the Potency [1] was “inactive” and the Potency [2] was “inactive”.

For COC(=O)C1=C(C(=O)OC)[C@@H]2N(Cc3ccccc3)c3ccccc3[C@@]23CCC(=O)N(CC2CC2)C3=N1, the Potency [3] was 3.29 µM (active) and the Potency [2] was “inactive”.

In the case of N#Cc1ccc2c(c1)C[C@]1(c3ccsc3)Oc3c(c(=O)oc4ccc(F)cc34)[C@@H]2O1, the Potency [1] is reported as “inactive” and the Potency [2] is reported as “inactive”.

In the case of CC(C)=CCN1C(=O)[C@]2(O[C@H](COc3ccccc3)CC3=C2CCC3)c2ccccc21, the Potency [3] is reported as 1.69 µM (active) and the Potency [2] is reported as “inactive”.

With C[C@H]1C[C@@H](C)O[C@@]2(C1)C(=O)N(Cc1ccc(F)cc1)c1ccccc12 the Potency [3] was “inactive”, the Potency [1] was “inactive” and the Potency [2] was “inactive”.

For c1ccc(CNc2oc(-c3ccccc3)nc2-c2cccc3ccccc23)cc1, the Potency [3] was 3.29 µM (active) and the Potency [2] was “inactive”.

For COc1ccc(N2C(=O)N3[C@H](c4ccccc4)[C@@H](C)C[C@H]4c5ccccc5C[C@]43C2=O)cc1, the Potency [3] was “inactive”, the Potency [1] was “inactive” and the Potency [2] was “inactive”.

For CCCC[C@]12Cc3cc(C#N)ccc3[C@H](O1)c1c(cc(-c3ccccc3)oc1=O)O2, the Potency [1] was “inactive” and the Potency [2] was “inactive”.

With CC1=CC[C@@H](COc2ccccc2)O[C@@]2(C1)C(=O)N(Cc1ccccc1C(F)(F)F)c1cccc(Br)c12 the Potency [3] was 1.69 µM (active) and the Potency [2] was “inactive”.

For C[C@@H](c1ccccc1)N1C(=O)[C@@H]2[C@H]3[C@H](O)[C@H](O)CC(=NOC[C@@H](O)COCc4ccco4)[C@H]3CC[C@H]2C1=O, the Potency [1] was “inactive” and the Potency [2] was “inactive”.

In the case of COC(=O)C1=C(C(=O)OC)[C@@H]2N(C)c3ccccc3[C@@]23C[C@@H](C(=O)OC)N(C(=O)NC2CCCC2)C3=N1, the Potency [3] is reported as “inactive”, the Potency [1] is reported as “inactive” and the Potency [2] is reported as “inactive”.

With C=C(C)C(=O)C=CC=Cc1ccccc1 the Potency [3] was “inactive”, the Potency [1] was “inactive” and the Potency [2] was “inactive”.

In the case of COC(=O)C1=C(C)N(Cc2ccccc2)C(=NCCc2c[nH]c3ccccc23)NC1c1cccc(F)c1 (centres undefined), the Potency [3] is reported as “inactive”, the Potency [1] is reported as “inactive” and the Potency [2] is reported as “inactive”.

With COC1=C[C@H](C(=O)NC2CCN(Cc3ccccc3)CC2)[C@H](C)[C@@H](c2ccccc2)CC1=O the Potency [1] was “inactive” and the Potency [2] was “inactive”.

With CCN1C(N(C)CCc2c[nH]c3ccccc23)=NC(c2cccc(C(F)(F)F)c2)C(C(=O)OC)=C1C (centres undefined) the Potency [3] was “inactive”, the Potency [1] was “inactive” and the Potency [2] was “inactive”.

For CCN1C(=NCCc2c[nH]c3ccccc23)NC(c2cccc(F)c2)C(C(=O)OC)=C1C (centres undefined), the Potency [3] was “inactive”, the Potency [1] was “inactive” and the Potency [2] was “inactive”.

With COc1cccc([C@@H]2Oc3ccc(OC)cc3C(=O)[C@@H]2OC(=O)Nc2cc(OC)c(OC)c(OC)c2)c1 the Potency [3] was “inactive”, the Potency [1] was “inactive” and the Potency [2] was “inactive”.

With COC(=O)CC1c2ccccc2C=C(C=Cc2ccc3c(c2)OCO3)N1C(=O)OC (centres undefined) the Potency [3] was 1.69 µM (active) and the Potency [2] was “inactive”.

With COc1cc2c(c(OC)c1OC)C(c1ccccc1)(c1ccccc1)CC2NC(=O)C(F)(F)F (centres undefined) the Potency [3] was 2.39 µM (active) and the Potency [2] was “inactive”.

With O=C1N(Cc2ccc(F)cc2)c2ccccc2[C@@]12O[C@H](COc1ccccc1)CC1CCCC12 (some centres undefined) the Potency [3] was “inactive”, the Potency [1] was “inactive” and the Potency [2] was “inactive”.

For CCOC(=O)CN1C(=O)[C@]2(O[C@H](COc3ccccc3)CC3=CCCC32)c2c(Br)cccc21 (some centres undefined), the Potency [1] was “inactive” and the Potency [2] was “inactive”.

With C[C@@H]1CC[C@H]2C(=O)O[C@@H](COc3ccc(C(C)(C)C)cc3)CN2[C@@H]1c1ccc(Br)cc1 the Potency [3] was 1.69 µM (active) and the Potency [2] was “inactive”.

With C=CCN=C1NC(c2cccc(C(F)(F)F)c2)C(C(=O)OC)=C(C)N1CC (centres undefined) the Potency [3] was “inactive”, the Potency [1] was “inactive” and the Potency [2] was “inactive”.

In the case of COc1ccc2c(c1)C[C@@H](C)O[C@]21C(=O)Nc2ccccc21, the Potency [3] is reported as “inactive”, the Potency [1] is reported as “inactive” and the Potency [2] is reported as “inactive”.

In the case of CC(Nc1oc(-c2ccccc2)nc1-c1ccccc1)c1ccccc1 (centres undefined), the Potency [3] is reported as “inactive”, the Potency [1] is reported as “inactive” and the Potency [2] is reported as “inactive”.

For CCOC(=O)CN1C(=O)[C@@]2(CC(C)=CC[C@@H](COc3ccccc3)O2)c2ccccc21, the Potency [1] was “inactive” and the Potency [2] was “inactive”.

With N#Cc1ccc2c(c1)C[C@]1(CCCCN3C(=O)c4ccccc4C3=O)OC3=C(C(=O)OC4(CCCCC4)C3)[C@H]2O1 the Potency [1] was “inactive” and the Potency [2] was “inactive”.

For CC1(C)CC(=O)C2=C(C1)O[C@@]1(CCCCN3C(=O)c4ccccc4C3=O)Cc3cc(C#N)ccc3[C@H]2O1, the Potency [1] was “inactive” and the Potency [2] was “inactive”.

With C[C@@H]1C(c2ccccc2)=CC(=O)c2nc3ccccc3cc2[C@@H]1C(=O)N1CCCC1 the Potency [1] was “inactive” and the Potency [2] was “inactive”.

In the case of COc1ccc([C@]23Cc4ccccc4[C@H](O2)c2c(cc(C)n(Cc4ccccc4)c2=O)O3)cc1, the Potency [1] is reported as “inactive” and the Potency [2] is reported as “inactive”.

For Cc1cccc(C)c1Nc1oc(-c2ccccc2)nc1-c1ccccc1F, the Potency [1] was “inactive” and the Potency [2] was “inactive”.

With CC1=CC[C@@H](COc2ccccc2)O[C@@]2(C1)C(=O)N(Cc1ccc(Br)cc1)c1ccccc12 the Potency [1] was “inactive” and the Potency [2] was “inactive”.

With C[C@H]1CC[C@H]2C(=O)N(Cc3ccc(Cl)cc3)C[C@H](O)CN2[C@H]1c1ccc(Br)cc1 the Potency [1] was “inactive” and the Potency [2] was “inactive”.

In the case of COc1ccc([C@]23Cc4cc(OC)c(OC)cc4[C@H](O2)C2=C(CCCC2=O)O3)cc1, the Potency [1] is reported as “inactive” and the Potency [2] is reported as “inactive”.

For CCOC(=O)CN1C(=O)[C@]2(O[C@H](COc3ccccc3)CC3=C2CCC3)c2ccccc21, the Potency [1] was “inactive” and the Potency [2] was “inactive”.

In the case of COCCN1C(=O)C2=C(C1=O)C1N(C)c3ccccc3[C@@]13C[C@@H](CO)N(C(=O)c1ccc(Br)cc1)C3=N2 (some centres undefined), the Potency [1] is reported as “inactive” and the Potency [2] is reported as “inactive”.

For CC1(C)O[C@@H](C(O)(c2ccccc2)c2ccccc2)[C@H](C(O)(c2ccccc2)c2ccccc2)O1, the Potency [1] was “inactive” and the Potency [2] was “inactive”.

With Fc1ccccc1-c1nc(-c2ccccc2)oc1NCc1ccccc1 the Potency [1] was “inactive” and the Potency [2] was “inactive”.

In the case of C[C@H]1Cc2c(COc3ccccc3)nc3c(c2CO1)CN(C(=O)c1cc(I)ccc1F)CC3, the Potency [1] is reported as “inactive” and the Potency [2] is reported as “inactive”.

In the case of C=CC[C@H]1C(=O)N2[C@@H](C[C@@H](C)[C@@H]2c2ccccc2)[C@@H](CC=C)C(=O)N2[C@H]1C[C@@H](C)[C@@H]2c1ccccc1, the Potency [1] is reported as “inactive” and the Potency [2] is reported as “inactive”.

With O=C1CCCC2=C1[C@H]1O[C@](CCCCN3C(=O)c4ccccc4C3=O)(Cc3c1ccc1ccccc31)O2 the Potency [1] was “inactive” and the Potency [2] was “inactive”.

For Oc1c(CN2CCOCC2)cc2c(c1-c1c(O)c(CN3CCOCC3)cc3c1CCCC3)CCCC2, the Potency [1] was “inactive” and the Potency [2] was “inactive”.

In the case of CC(C)(C)c1ccc(O[C@@H]2[C@H](O)CO[C@@H]2C=CC#Cc2ccccc2)cc1, the Potency [1] is reported as “inactive” and the Potency [2] is reported as “inactive”.

With COC1=CC2C(=O)C([C@@H]3c4ccccc4C[C@]23C)C1(O)c1cccc(OC)c1 (some centres undefined) the Potency [1] was “inactive” and the Potency [2] was “inactive”.

In the case of COC(=O)CCC(=O)N1C2=NC3=C(C(=O)N(Cc4ccc5c(c4)OCO5)C3=O)C3N(C)c4ccccc4[C@]23C[C@H]1CO (some centres undefined), the Potency [1] is reported as “inactive” and the Potency [2] is reported as “inactive”.

In the case of O=C1N(Cc2ccc(Br)cc2)c2cccc(Br)c2[C@@]12O[C@H](COc1ccccc1)CC1=CCCC12 (some centres undefined), the Potency [1] is reported as “inactive” and the Potency [2] is reported as “inactive”.

In the case of C[C@H]1CC[C@H]2C(=O)N(Cc3ccccc3)C[C@@H](O)CN2[C@H]1c1ccc(Br)cc1, the Potency [1] is reported as “inactive” and the Potency [2] is reported as “inactive”.

For C[C@@H]1[C@@H](c2ccccc2)c2cc3ccccc3nc2-c2nc3ccccc3cc2[C@H]1C(=O)N1CCCC1, the Potency [1] was “inactive” and the Potency [2] was “inactive”.

With C[C@H]1C[C@@H](C)O[C@@]2(C1)C(=O)N(Cc1ccccc1C(F)(F)F)c1ccccc12 the Potency [1] was “inactive” and the Potency [2] was “inactive”.

With C[C@H]1CC[C@H]2C(=O)N(Cc3cccc([N+](=O)[O-])c3)C[C@H](O)CN2[C@H]1c1cccc(Br)c1 the Potency [1] was “inactive” and the Potency [2] was “inactive”.

In the case of Cc1ccc(C=CC2=C[C@]3(C)C[C@]2(C)[C@H](c2ccc(C)cc2)CC3=O)cc1, the Potency [1] is reported as “inactive” and the Potency [2] is reported as “inactive”.

In the case of COc1ccc([C@]23Cc4cc(C#N)ccc4[C@H](O2)c2c(cc(C)n(-c4ccccc4)c2=O)O3)cc1, the Potency [1] is reported as “inactive” and the Potency [2] is reported as “inactive”.

For COC1=C(C(=O)c2ccccc2)C(=O)[C@@]2(CC=C(C)C)CC(C#N)C[C@@]1(CC=C(C)C)C2=O (some centres undefined), the Potency [1] was “inactive” and the Potency [2] was “inactive”.

In the case of COC1=C[C@H](C(=O)NC2CCN(Cc3ccccc3)CC2)C(C)C(c2ccccc2)CC1=O (some centres undefined), the Potency [1] is reported as “inactive” and the Potency [2] is reported as “inactive”.

For COC(=O)C(C(=O)OC)C1OC23CN(S(=O)(=O)c4ccc(C)cc4)C=CC2(C)C3c2ccccc21 (centres undefined), the Potency [1] was “inactive” and the Potency [2] was “inactive”.

For COC1=C[C@H](C(=O)N[C@H]2CCCC[C@H]2NC(C)=O)[C@@]2(C)Cc3ccccc3[C@@H]2CC1=O, the Potency [1] was “inactive” and the Potency [2] was “inactive”.

In the case of C=CCN1c2ccccc2[C@]23CCC(=O)N(Cc4cc(OC)c(OC)c(OC)c4)C2=NC(C(=O)OC)=C(C(=O)OC)[C@H]13, the Potency [1] is reported as “inactive” and the Potency [2] is reported as “inactive”.

For COc1cc2c(cc1OC)[C@@H]1O[C@](c3ccsc3)(C2)OC2=C1C(=O)CC(C)(C)C2, the Potency [1] was “inactive” and the Potency [2] was “inactive”.

With COc1ccc([C@]23Cc4cc(OC)c(OC)cc4[C@H](O2)c2c(cc(C)n(Cc4ccccc4)c2=O)O3)cc1 the Potency [1] was “inactive” and the Potency [2] was “inactive”.

In the case of CC(CCN1CCc2nc(-c3ccccc3)c(-c3ccccc3)cc2C1)=NO[C@H](C)CN1CCCCc2nc(C)c(C)cc21, the Potency [1] is reported as “inactive” and the Potency [2] is reported as “inactive”.

For COC(=O)CC=C[C@@H](C)[C@H](NC(=O)OCC(Cl)(Cl)Cl)c1ccc(-c2ccccc2)cc1, the Potency [1] was “inactive” and the Potency [2] was “inactive”.

Reference: PubChem BioAssay (NCATS)
